DAX1 inh-1: DAX1 (NR0B1) inhibition, primary screen | HEK293T StAR-luciferase reporter, SF-1/DAX-1 repression relief | inhibition, % at 6.8 µM | 1.1% of 370,000 active | AID 652010;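 active = inhibition above the mean over all tested compounds plus 3 SD, cut at about 3.6% in these data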;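 note: 0% = DAX-1 cells with DMSO and 100% = cells lacking DAX-1 with DMSO; higher inhibition means more luminescence from relief of DAX-1 repression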
ssDAF-12 act: activators of S. stercoralis DAF-12 nuclear receptor; activation, % at 6.8 µM; AID 652126; 1% of 370,000 active; HEK293 ssDAF-12/GRIP1 lit1-tk-luc reporter, luminescence; % of 3 µM dafachronic acid response;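 active = activation above the mean over all tested compounds plus 3 SD, cut at about 0.9% in these data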;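 note: 0% = DMSO-only wells and 100% = 3 µM delta7-dafachronic acid wells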
DAX1 inh-2: inhibitors of human orphan nuclear receptor DAX1 (NR0B1). AID 504766. HEK293 Gal4-DAX1 luciferase reporter, luminescence. P51843. inhibition, % at 6.75 µM. 0.99% of 340,000 active;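 active = inhibition above the mean over all tested compounds plus 3 SD, cut at about 4.2% in these data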;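 note: 0% = DAX1-transfected cells with DMSO and 100% = empty-vector control cells with DMSO; inhibition shows as a rise in luminescence from relieved DAX1 repression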
Target sequence (P51843 207-470 limits assumed): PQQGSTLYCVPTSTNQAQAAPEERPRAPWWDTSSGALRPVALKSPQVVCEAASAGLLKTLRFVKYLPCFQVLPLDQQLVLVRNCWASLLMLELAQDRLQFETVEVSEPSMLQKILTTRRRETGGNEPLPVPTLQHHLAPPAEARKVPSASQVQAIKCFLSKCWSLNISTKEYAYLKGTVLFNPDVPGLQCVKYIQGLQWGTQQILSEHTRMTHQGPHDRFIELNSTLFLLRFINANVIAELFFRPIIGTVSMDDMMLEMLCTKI
hgDAF-12 ag: activates the H. glycines DAF-12 receptor ligand-binding domain. HEK293 GAL4-hgDAF12 UAS-luciferase reporter, agonist luminescence; normalized to butyrate control. activation, % at 6.8 µM. 1.8% of 370,000 active. AID 687014;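 active = activation above a cutoff set at the mean of all screened compounds plus 3 SD, cut at about 10% in these data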;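 note: 0% = DMSO wells and 100% = sodium butyrate wells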
hcDAF12 agonist: activates DAF-12 receptor from parasite H. contortus; HEK293 hcDAF-12 lit1-tk-luc reporter, luminescence; 0% DMSO, 100% Δ7-dafachronic acid; activation, % at 6.8 µM; 1.4% of 370,000 active; AID 652067;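 active = activation above the mean of all tested compounds plus 3 SD, cut at about 5.5% in these data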;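 note: 100% = response to 3 µM Δ7-dafachronic acid high control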
Numbers without * were called inactive; . = not tested or not shown. The list is not random: actives were taken first. Their share in the collection is about 4.1%.

SMILES | DAX1 inh-1 | ssDAF-12 act | DAX1 inh-2 | hgDAF-12 ag | hcDAF12 agonist
COc1ccc(CN(CCN2CCOCC2)C(=O)c2cc(F)ccc2F)cc1OC | 0 | -1 | . | -2 | -3
COc1ccc(CN2C3=NC(c4ccccc4)CC(=O)N3/C(=C\c3ccccc3)C2c2ccccc2)c(OC)c1 (stereo unspecified) | . | -2 | . | 2 | -2
CN(C(=O)CSc1nc2ccccc2c(=O)n1-c1ccccc1F)C1CCS(=O)(=O)C1 (stereo unspecified) | -1 | 0.9* | -1 | -3 | 1
Cc1ccc(CCNC(=O)C2CCN(S(=O)(=O)N3CCC4(CC3)OCCO4)CC2)cc1 | 0 | -2 | 0 | 1 | 6.0*
COc1ccc(C2C(C(=O)NCCN(C)C)c3ccccc3C(=O)N2C)cc1OC (stereo unspecified) | -2 | -1 | 4.6* | 1 | -1
CCCCNC(=O)C1c2ccccc2OCC(=O)N1Cc1cccnc1 (stereo unspecified) | 2 | -1 | . | -3 | -1
CCN(CC)C(=O)c1ccc2c(c1)N(Cc1ccccc1)C(=O)CS2=O (stereo unspecified) | 0 | -1 | 4.7* | -1 | -2
Cc1nc(N)sc1C(=O)N/N=C/c1c[nH]c2ccccc12 | 0 | -1 | -1 | 11* | 5
O=C(NCCc1ccccc1)OCc1cn(Cc2c(F)cccc2F)nn1 | 0 | -2 | . | 1 | -1
O=C(Nc1ccccc1)Nc1ncc([N+](=O)[O-])s1 | 3.7* | 0 | -2 | 5 | 5
c1ccc2c(c1)CCCN2Cc1nnnn1CC1CCCO1 (stereo unspecified) | 0 | 0 | -2 | 3 | 5
COC(=O)Cc1ccc(NC(=S)N2CCCC(CO)C2)cc1 (stereo unspecified) | 1 | 1 | -2 | 10* | 4
N#Cc1ccccc1S(=O)(=O)N1CCN(Cc2cc3c(cc2Br)OCCO3)CC1 | 0 | -1 | 0 | -1 | 1
Cc1ccc(NC(=O)CN2C(=O)CCSc3ccccc32)cc1C | -1 | -1 | . | -3 | -3
O=C(Nc1cc(S(=O)(=O)N2CCOCC2)ccc1N1CCCC1)c1cc2c(s1)CCCC2 | . | -2 | . | 2 | -2
Cc1ccccc1NS(=O)(=O)c1ccc(C(=O)NCC2(N3CCOCC3)CCCCC2)cc1 | -1 | -2 | 1 | 3 | 0
O=C(Nc1ccc2c(c1)OCO2)Nc1ccc(Cl)cc1Cl | 1 | -1 | -1 | 7 | 1
CCOc1ccc(C(=O)Cc2ccccc2)cc1 | 1 | 1.1* | 2 | 12* | 2
COc1cc(CNc2ccc3[nH]c(=O)[nH]c3c2)ccc1OCc1ccc(C)cc1 | 2 | 1 | -2 | 12* | 4
COC(=O)c1c(NC(=O)c2ccccc2)sc(C(N)=O)c1C | 2 | 1.0* | 0 | -4 | 4
COC(=O)C1CN(Cc2cn(Cc3ccc(Cl)cc3)nn2)CCS(=O)(=O)N1Cc1ccccc1 (stereo unspecified) | -2 | -2 | . | -4 | -1
CC(C)CC(NC(=O)c1ccccc1)C(=O)OCC(=O)Nc1ccc(S(N)(=O)=O)cc1 (stereo unspecified) | 0 | -2 | 4.5* | 2 | -1
O=C(O)c1ccc(Nc2nc(-c3ccc([N+](=O)[O-])cc3)nc3ccccc23)cc1 | 1 | -1 | 0 | 1 | 5.6*
CCN(CC)S(=O)(=O)c1ccc(NN)nc1 | 0 | 1.4* | 0 | -2 | -2
CC(C)OCCCNC(=S)NNC(=O)c1ccc(Cl)c(Cl)c1 | 1 | -1 | -1 | 11* | 0
SMILES | DAX1 inh-1 | ssDAF-12 act | DAX1 inh-2 | hgDAF-12 ag | hcDAF12 agonist
Cc1nn(-c2ccc(N3CCCCC3)nn2)c(C)c1CCC(=O)Nc1ccc(F)c(F)c1 | 1 | -1 | -1 | 6 | 6.4*
c1ccc(OCCOc2ncnc3ccccc23)cc1 | 1 | -1 | 0 | 11* | 0
CCc1cc2cc(C(=O)Nc3ccc(F)cc3)sc2s1 | 1 | -1 | -1 | 2 | -1
COc1cc(NS(=O)(=O)c2ccc3c(c2)C(C)(C)C(=O)N3C)cc(OC)c1 | 0 | -1 | 5.0* | -3 | -1
COc1ccc(C(C(=O)N(C)C2CCCC2)N(Cc2ccc(F)cc2)C(=O)c2sccc2Cl)cc1OC (stereo unspecified) | -2 | -2 | . | -3 | 2
O=C(OC12CCCN(C1)/C(=C/c1ccccc1)C2)C1CCCC1 (stereo unspecified) | 0 | -1 | . | -1 | 0
O=c1c2ccccc2oc2ccc(Oc3ccccc3)cc12 | 2 | 0 | 5.1* | 9 | 3
CC1(C)C=Cc2cc3ccc(=O)oc3cc2O1 | 1 | 0 | 6.7* | 8 | 2
Cc1ccc2c(c1)c1c(n2CC(O)CNC(C)(C)C)CCCC1 (stereo unspecified) | 1 | -2 | 0 | -3 | 1
C[C@H](O)CNC(=O)c1[nH]cnc1C(=O)Nc1ccc(CNC(=O)OC(C)(C)C)cc1 | -1 | -2 | 0 | -7 | -1
CCOc1c(Br)cc(/C=C2/SC(=O)N(CC(=O)N3CCCC3)C2=O)cc1OC | -1 | -1 | 1 | 4 | -2
COc1ccc(S[C@]2(C(=O)N(C)C)CC(=O)N(C(=O)/C=C/c3ccccc3)[C@@H]2c2ccc(OC)cc2)cc1 | -3 | -1 | . | -1 | -2
CCN(CC)c1ccc(NC(=O)c2cncc(Br)c2)cc1 | 2 | -1 | 1 | 13* | 1
O=C(NCCSc1c[nH]c2ccccc12)c1ccco1 | 1 | 0 | 0 | 5 | 5.9*
CC(=O)c1c(C(=O)O)c2ccccc2[nH]c1=O | 0 | -1 | 4.8* | -1 | 0
CCCOc1ccc(C2c3c(oc4cc(C)c(C)cc4c3=O)C(=O)N2CCCN(C)C)cc1 (stereo unspecified) | 1 | -1 | 6.7* | 4 | 0
Cc1cc(Cl)ccc1NC(=S)Nc1ccccn1 | 0 | 0 | 4.3* | 6 | 1
O=C(CSc1nnc(-c2cccs2)n1Cc1ccco1)Nc1ccc(OCc2ccccc2)cc1 | -1 | -1 | . | 2 | -1
CCn1c(SCC(=O)Nc2cccc(NC(C)=O)c2)nc2c([nH]c3ccccc32)c1=O | -2 | 1.1* | 0 | 4 | 1
CN(C)c1ccc(C(=O)/C=C/c2ccccc2)cc1 | 2 | -1 | 2 | 10 | 1
CC(C)N(C)c1ncnc2c1ncn2[C@H]1CN(Cc2ccc(Cl)cc2)C[C@@H](CO)O1 | -3 | -1 | . | -3 | -2
S=C(N/N=C/c1ccc(Br)cc1)N1CCCCC1 | 2 | 1.2* | 6.7* | 10 | 3
O=C(Nc1cccnc1Cl)c1cc(-c2ccco2)on1 | 2 | 0 | 1 | 13* | 0
COc1ccc(/C=N/NC(=O)c2ccoc2C)cc1COc1ccc(Cl)cc1 | -1 | 1.3* | 1 | 8 | 3
COc1cccc(-c2cn3nc4c(nc3n2)CCCC4)c1 | . | . | -1 | . | .
CCN(CC)c1ccc(C(=O)NNC(=O)Cn2c(=O)cnc3ccccc32)cc1 | 1 | -1 | 2 | 2 | 0
COc1ccc(C2N3CC4(C)CN2CC(C)(C3)C4=O)cc1OC (stereo unspecified) | 1 | -1 | 5.2* | 1 | -2
COC(=O)[C@]12C[C@H](CC(=O)NCCCN3CCCC3=O)C(=O)N(CCC3=CCCCC3)C1=C[C@H](C(C)C)O[C@@H]2C1CC1 | 0 | -2 | . | -3 | -2

Assay outcomes: PubChem, The Scripps Research Institute Molecular Screening Center
